Screening data deposited in PubChem BioAssay by several laboratories.
BoNT-A LC inh2: inhibitors of Botulinum neurotoxin A light chain protease | multiplex microsphere protease substrate cleavage, flow cytometry | inhibition, % at 10 µM | hit rate 0.17% among 360,000 | AID 588499; also: plate controls were buffer without enzyme for full effect and enzyme alone for no effect
Anthrax LF prot: blocks Bacillus anthracis lethal factor protease | P15917 | multiplex microsphere protease cleavage assay, LF | inhibition, % at 10 µM | hit rate 0.12% among 360,000; also: plate controls were buffer without enzyme for full effect and enzyme alone for no effect
Target sequence (P15917 whole entry, looked up): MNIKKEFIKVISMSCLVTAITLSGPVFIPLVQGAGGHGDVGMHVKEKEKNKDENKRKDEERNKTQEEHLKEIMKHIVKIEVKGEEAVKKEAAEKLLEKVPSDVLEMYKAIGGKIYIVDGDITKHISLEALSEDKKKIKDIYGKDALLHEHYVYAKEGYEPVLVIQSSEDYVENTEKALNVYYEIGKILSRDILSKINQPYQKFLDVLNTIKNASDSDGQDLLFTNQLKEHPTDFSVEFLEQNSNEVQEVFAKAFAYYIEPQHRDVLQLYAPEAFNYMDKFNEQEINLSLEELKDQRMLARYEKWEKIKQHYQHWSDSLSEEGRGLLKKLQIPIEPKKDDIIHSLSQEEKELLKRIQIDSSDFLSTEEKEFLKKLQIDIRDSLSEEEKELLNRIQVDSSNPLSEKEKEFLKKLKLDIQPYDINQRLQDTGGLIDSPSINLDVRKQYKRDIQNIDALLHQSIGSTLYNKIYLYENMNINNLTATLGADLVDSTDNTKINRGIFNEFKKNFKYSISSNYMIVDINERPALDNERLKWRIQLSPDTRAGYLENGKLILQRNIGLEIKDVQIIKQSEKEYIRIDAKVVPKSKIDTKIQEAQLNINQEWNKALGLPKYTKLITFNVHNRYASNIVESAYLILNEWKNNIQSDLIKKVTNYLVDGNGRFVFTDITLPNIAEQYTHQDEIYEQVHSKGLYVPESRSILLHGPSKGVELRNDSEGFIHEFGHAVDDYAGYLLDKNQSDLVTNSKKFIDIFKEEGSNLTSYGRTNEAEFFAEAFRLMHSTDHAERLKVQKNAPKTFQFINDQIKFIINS
BoNT-F LC inh: inhibitors of Botulinum neurotoxin F light chain protease; Multiplex microsphere protease cleavage assay, flow cytometry; inhibition, % at 10 µM; hit rate 0.22% among 360,000; AID 588497; in the data active = inhibition above about 35%, passing the limit was not always enough; inconclusive = no clear call, values can overlap the other calls; also: plate controls were buffer without enzyme for full effect and enzyme alone for no effect
Autofluor counter: compound fluorescence in toxin protease inhibitor counterscreen; hit rate 3.1% among 360,000; AID 624483; compound autofluorescence counterscreen, microsphere flow cytometry; active compounds read high; fluorescence intensity (no concentration beside the values); in the data active = fluorescence intensity above about 16000; inconclusive = no clear call, values can overlap the other calls
3CLpro inhibitor: SARS-CoV 3CLpro protease inhibition; inhibition, % at 6 µM; hit rate 0.14% among 290,000; P0C6X7; recombinant SARS-CoV 3CLpro, quenched FRET peptide cleavage; in the data active = inhibition above about 12%
CCHF vOTU inh: blocks the CCHF virus ovarian tumor domain protease. CCHFV vOTU protease, Pep-AMC fluorescence. inhibition, % at 11.5 µM. hit rate 0.55% among 370,000. AID 651958; in the data active = inhibition above about 30%; also: 0% = vehicle wells with enzyme and 100% = no enzyme wells
Numbers without * were called inactive; ? = inconclusive; / = not tested or not shown. A selection: hits, their analogues and other compounds. The true share with any hit is near 3.9%. Rule as the data show it, unless noted: active = inhibition above about 30%; inconclusive = no clear call, values can overlap the other calls; inactive = below that.

SMILES | BoNT-A LC inh2 | Anthrax LF prot | BoNT-F LC inh | Autofluor counter | 3CLpro inhibitor | CCHF vOTU inh
COc1cc(NC(=O)c2ccco2)ccc1NC(=O)C(C)C | ? | -3 | -7 | 21437* | 0 | -8
CCc1c(C)sc(NC(=O)OC)c1C(=O)N1CCCCC1 | -1 | -4 | -22 | 7271 | -3 | 0
O=C(N/N=C/c1ccc(N2CCOCC2)o1)c1cccc(C(F)(F)F)c1 | -1 | -3 | -3 | 24154* | 0 | -2
COc1ccc(NC(=O)CN(C)C(C)C(=O)N2CCCCC2)cc1 (centres undefined) | 1 | -3 | 5 | 21556* | 5 | 3
CCOC(=O)c1sc(=S)n(-c2cc(OC)ccc2OC)c1N | 0 | 0 | -8 | 2436 | -3 | 8
CCC1CCCCN1C(=O)C1CC(c2cc(Cl)c(OC)cc2OC)=NO1 (centres undefined) | 0 | 1 | -6 | 5380 | 2 | -11
CC(C)(C)NC(=O)CN(Cc1cccs1)C(=O)CNS(=O)(=O)c1ccc(F)cc1 | 0 | 0 | -4 | 3144 | 5 | 5
CCN(CCNC(=O)C1CCN(Cc2nc(-c3cccc(Cl)c3)oc2C)CC1)c1ccccc1 | 0 | -10 | -4 | 20469* | -1 | 3
CC1(C)NC(C)(C)C(O)(C(N)=O)C1=O (centres undefined) | -2 | -2 | -1 | 23198* | 2 | 0
CCn1c(SCC(=O)c2ccc3c(c2)Cc2ccccc2-3)nnc1-c1ccc(N)cc1 | -2 | -10 | 0 | 23475* | -4 | 7
COc1cccc(CNC(=O)CC(NC(=O)c2ccccc2)c2ccccc2)c1 (centres undefined) | -6 | 1 | 11 | ? | / | 8
O=C(Nc1ccc(S(=O)(=O)N2CCCCCC2)cc1)c1ccc(Br)o1 | -2 | -1 | -5 | 21567* | 2 | -2
CN(C)c1ccc(C(c2ccc(N(C)C)cc2)C(O)c2ccccc2)cc1 (centres undefined) | 0 | -5 | -5 | ? | / | -11
COC(=O)C1=C(C)N(Cc2ccccc2C(F)(F)F)C(=NCc2ccc3c(c2)OCO3)NC1c1ccc(C(F)(F)F)cc1 (centres undefined) | / | / | / | / | / | 12
CCC1Oc2ccc(C)cc2N(CC(=O)NCC2COc3ccccc3O2)C1=O (centres undefined) | 0 | -4 | -1 | 5972 | 1 | 5
CCOC(=O)C1(C)C=C(Nc2ccc(OC)cc2)C(=O)N1c1ccc(OC)cc1 (centres undefined) | -1 | 1 | -5 | 2921 | 4 | 0
FC(F)(F)c1cccc(NC(=S)NCCc2ccccn2)c1 | 1 | -6 | -1 | 21974* | -3 | -5
O=C(c1ccc2c(=O)n(-c3ccccc3)c(=O)[nH]c2c1)N1CCN(c2ccc(F)cc2)CC1 | 0 | -11 | 1 | 5921 | 1 | 0
CC1CC(C)CN(c2ccc(C(=O)NCc3ccc4c(c3)OCO4)cc2[N+](=O)[O-])C1 (centres undefined) | -1 | -4 | -4 | 2527 | 1 | 13
Cc1ccc(S(=O)(=O)N2CCN(C(=O)COC(=O)CCCOc3ccccc3)CC2)c(C)c1 | -1 | -8 | -8 | 7927 | / | 4
Cn1c(=O)c2c(ncn2Cc2ccc(Cl)c(Cl)c2)n(C)c1=O | ? | -8 | 1 | 19612* | -5 | -13
O=C(CCCn1c(=S)[nH]c2ccc(Br)cc2c1=O)N1CCN(c2ccccn2)CC1 | -2 | -7 | -6 | 16819* | 0 | 2
CCNC(=O)C1(C)CCCN(Cc2ccc(Oc3ccccc3)cc2)C1 (centres undefined) | 0 | -2 | 0 | 4015 | / | 7
CCOc1ccccc1C(=O)NC1CCN(Cc2nnnn2C2CCCC2)CC1 | ? | -2 | 0 | 22337* | -4 | -6
COc1ccccc1OCc1nc2ccccc2[nH]1 | -1 | -2 | -5 | 17050* | 2 | -4
SMILES | BoNT-A LC inh2 | Anthrax LF prot | BoNT-F LC inh | Autofluor counter | 3CLpro inhibitor | CCHF vOTU inh
O=C(O)CSc1ncnc2sc3c(c12)CCC3 | 0 | 0 | 0 | 19351* | -4 | -13
COc1ccc(N2CCN(Cc3cc4c(cc3O)CCC4)CC2)cc1 | -4 | 0 | -5 | 22399* | 6 | 10
CCCCN(C)CCNC(=O)c1c[nH]c2ccc(S(=O)(=O)N(CC)CC)cc2c1=O | 4 | 1 | 6 | 20963* | 1 | -1
COC(=O)[C@]1(CC(C)C)N[C@H](c2ccc(-c3cccc(Cl)c3)cc2)[C@@H]2C(=O)N(C)C(=O)[C@@H]21 | -1 | -4 | -2 | 3203 | / | 13
COc1ccc(N(C(=O)C(C)C)S(=O)(=O)c2ccc(Cl)cc2)cc1 | 0 | -2 | 2 | 16342* | -1 | -8
O=C(Nc1nc(COc2ccccc2)cs1)C1CCC1 | 0 | -4 | 0 | 4378 | 2 | -11
CCCCC(=O)Nc1c(O)c2ccccc2[nH]c1=O | -2 | 0 | -1 | 21304* | 3 | -6
O=C(/C=C/c1ccco1)NC(=S)Nc1ccccc1N1CCOCC1 | 0 | 1 | 0 | 23214* | 3 | 9
Cc1ccc(OCc2ccc(C(=O)Nc3nccs3)o2)cc1 | / | / | / | / | -4 | 3
Brc1ccccc1OCCCn1cnc2ccccc21 | 1 | -1 | 3 | 19986* | 6 | -5
COc1ccccc1CNC(=O)CCCN1C(=O)COc2ccc(C)cc21 | 1 | -4 | -5 | 11784 | 0 | -2
COc1ccc(OCC(=O)NNc2c3ccccc3nc3ccccc23)cc1 | 0 | -6 | -2 | 16716* | 4 | -8
c1ccc2c(c1)nc1n2CCN1CCN1CCCC1 | 3 | -2 | 8 | 4038 | 1 | -7
COCCNC(=O)CSc1nc2ccccc2c(=O)n1CCCC(=O)NCc1ccccc1 | ? | -4 | 1 | 22634* | 0 | -4
CC(=O)NC1(C(F)(F)F)C(=O)N(Cc2ccccc2)C2=C1C(=O)CC(C)(C)C2 (centres undefined) | 0 | 7 | -2 | 10263 | -5 | -7
CCC(Sc1nc(-c2ccccc2)c(-c2ccccc2)[nH]1)C(=O)O (centres undefined) | -3 | -2 | -30 | 3468 | -1 | -4
O=C(CNS(=O)(=O)c1ccccc1)OCC(=O)c1ccc(Br)cc1 | -5 | -3 | -8 | 4045 | 0 | -9
Cc1ccc(C(=O)Nc2ccc(Br)c(C(F)(F)F)c2)cc1 | -1 | -1 | -4 | 16589* | 9 | 13
O=C(NC1CCOC1=O)c1ccccc1 (centres undefined) | 0 | 1 | 3 | 3733 | / | -19
COC(=O)C1CN(C2CC2)CCS(=O)(=O)N1Cc1cn(Cc2ccc(C)cc2)nn1 (centres undefined) | / | / | / | / | / | 1
O=C(CSc1nc2ccccc2n1Cc1ccc(Cl)cc1)N/N=C/c1ccc(C(=O)O)cc1 | -2 | -2 | 0 | 4687 | 3 | 0
CCOc1ccccc1-c1cnc(NC)cn1 | 0 | -1 | -3 | 2954 | / | -182
Cc1ccc(N2CCN(CCc3nc4cc(NC(=O)c5ccco5)ccc4n3C)CC2)cc1 | -2 | -6 | -4 | 24375* | -6 | -4
Cc1cc(C)nc(NC(=O)CSc2nc3ccccc3s2)n1 | ? | 1 | 5 | 15488 | -4 | -7
c1ccc(-c2nnc(SCc3nc4ccccc4[nH]3)n2Cc2ccco2)cc1 | ? | -1 | 4 | 22637* | 4 | -10
CCNC(=O)CN(CCc1ccccc1)S(=O)(=O)c1ccc(OC)cc1 | 0 | -3 | 3 | 16480* | 2 | 6
